TEAD-YAP block: TEAD-YAP interaction inhibition; 1.4% of 640,000 active; inhibition, % at 9.12 µM; HEK-TIYL cells, TEAD-Gal4/YAP UAS-luciferase luminescence; in the data active = inhibition above about 32%;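 also: 0% = median of test compound wells and 100% = reference inhibitor wells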
MITF inh: inhibitors of human MITF. AlphaScreen MITF homodimerization, bead proximity signal. AID 1259374. 0.91% of 650,000 active. O75030. inhibition, % at 2.6 µM; in the data active = inhibition above about 50%;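 also: 0% = vehicle wells with protein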
Target sequence (O75030 whole entry, looked up): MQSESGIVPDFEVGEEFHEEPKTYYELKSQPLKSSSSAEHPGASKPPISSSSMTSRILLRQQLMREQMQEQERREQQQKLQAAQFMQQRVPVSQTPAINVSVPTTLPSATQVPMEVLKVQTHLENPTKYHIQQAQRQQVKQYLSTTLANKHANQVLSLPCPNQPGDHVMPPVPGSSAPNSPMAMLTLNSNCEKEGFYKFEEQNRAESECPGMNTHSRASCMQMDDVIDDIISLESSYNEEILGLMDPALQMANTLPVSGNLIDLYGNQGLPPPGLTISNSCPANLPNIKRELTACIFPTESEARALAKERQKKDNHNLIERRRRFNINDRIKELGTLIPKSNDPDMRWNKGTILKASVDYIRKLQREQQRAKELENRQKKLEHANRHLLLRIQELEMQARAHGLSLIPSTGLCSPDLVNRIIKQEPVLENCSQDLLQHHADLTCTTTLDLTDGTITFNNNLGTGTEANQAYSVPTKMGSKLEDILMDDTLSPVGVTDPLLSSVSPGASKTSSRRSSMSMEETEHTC
GPR151 activ: human GPR151 activation; Q8TDV0; PathHunter beta-arrestin GPR151 cells, luminescence; activation, % at 11.2 µM; 1% of 650,000 active; in the data active = activation above about 4.9%;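 also: 0% = median of compound wells and 100% = cells with positive control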
FBW7 activator: human FBW7 E3 ligase activation, primary screen; Q969H0; AlphaScreen FBW7–phospho-cyclin E peptide binding, activator screen; normalized activity (activation), % at 26.1 µM; 0.13% of 650,000 active; in the data active = normalized activity above about 1.9%;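 also: purified mutant Fbw7 with reduced substrate affinity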
Starred values were filed as active, the others as inactive. Only some compounds are listed: those with a hit (about 3.5% of all), similar ones and a draw of the others.

SMILES	TEAD-YAP block	MITF inh	GPR151 activ	FBW7 activator
Oc1ccc(-c2noc(-c3ccc(F)cc3)n2)cc1	65*	-1	-9	0
Cc1ccc(C(=O)O/N=C(\N)c2ccccc2)c(Cl)c1	74*	4	5	0
COc1ccc(OC)c(CN2CCC(C(=O)NCc3ccc(C)cc3)CC2)c1	3	23	-1	0
Cc1cc(C(F)(F)F)nc(Sc2ccc([N+](=O)[O-])cn2)n1	60*	24	-1	0
COc1ccc(S(=O)(=O)Nc2cccc(SC)c2)cc1C	3	10	0	0
CCOc1ccccc1NC(=O)CCC1CCCC1	8	0	1	0
COC(=O)c1ccc(C(=O)OC)c(NC(=O)CSc2nnc(-c3ccco3)o2)c1	-4	-6	3	0
O=C(CSc1ncccc1C(=O)O)Nc1ccc2c(c1)OCCO2	63*	-1	0	0
O=C(CN1CCC(c2ccncc2)CC1)Nc1ccc(N2CCCCC2)cc1	6	8	0	0
CCCCCOc1ccc(CSCCN)cc1	65*	-7	0	0
NC(=O)c1ccccc1Nc1cc(Nc2ccc(-n3cnc(N4CCOCC4)n3)cc2)ncc1C(F)F	42*	12	1	0
Cc1ccc(S(=O)(=O)Nc2ccccc2C(=O)Nc2nc3c(Cl)cccc3s2)cc1	33*	-9	0	0
COc1ccc(C(=O)C[n+]2cccc3cc(OC)ccc32)cc1	53*	-5	0	0
O=C1c2c([N+](=O)[O-])cc([N+](=O)[O-])cc2S(=O)N1c1ccccc1 (configuration not stated)	9	19	2	0
OCCNc1nc(-c2csc3ccccc23)nc2c1ncn2-c1ccsc1	44*	7	0	0
CC(=O)c1ccc(NC(=O)c2noc3c2CCC3)cc1	80*	25	-3	0
CCNC(=O)c1ccc2nc(N3CCCCC3)sc2c1	-44	11	-1	1
C=CCc1cccc(/C=N/NC(=O)c2ccc(OC)cc2)c1O	50*	11	0	1
COc1ccc(CCNc2nc(Nc3cccnc3)nc3c2ncn3-c2ccccc2)cc1	37*	13	-1	0
COc1ccccc1N1CCN(c2ncc(C(=O)N3CCCC3)c3ccccc23)CC1	6	3	0	0
COc1ccc(Nc2nc(C)c3ccccc3n2)cc1	-51	3	1	0
O=C(O)CCNc1nc2ccccc2s1	42*	1	0	0
COc1ccccc1N(/C=C1\Sc2ccccc2C1=O)C(C)=O	79*	3	2	0
c1ccc(-c2cnc3ccc(NCc4ccccn4)nn23)cc1	39*	-4	0	0
CC1(C)Oc2ccc3ccc(=O)oc3c2C/C1=N\Nc1ccccc1	49*	2	-1	1
SMILES	TEAD-YAP block	MITF inh	GPR151 activ	FBW7 activator
CC(Nc1ccc(C(F)(F)F)cc1[N+](=O)[O-])C(=O)O (configuration not stated)	12	-2	-1	0
COc1ccccc1C(=O)Nc1cccc(N2CCC(NCCSC)CC2)c1	47*	12	-1	0
COc1cc(C(=O)/C=C/c2cccc(F)c2)ccc1O	56*	8	4	0
Cc1ccc(CC(=O)NCc2ccc(F)cc2)cc1	39*	8	0	1
Cc1c(C(=O)N2CCN(c3cccc(Cl)c3)CC2)sc2nc[nH]c(=O)c12	48*	-9	0	0
NC1=NC(=Nc2ccc(N3CCOCC3)cc2)c2ccccc21	48*	-12	0	0
COc1ccc(NS(=O)(=O)c2cccc(C(=O)Nc3ccccc3)c2)cc1	4	18	2	0
Fc1cc(-c2nc(Nc3ccc(-c4cnco4)cc3)ncc2F)cc(N2CCOCC2)c1	2	9	1	1
CCOc1ccc(N(C)S(=O)(=O)c2ccc3[nH]cc(C(=O)NC4CCCCC4)c(=O)c3c2)cc1	-1	9	0	0
O=C(Nc1ccc(Cl)cc1)c1cc([N+](=O)[O-])ccc1O	72*	11	-10	0
c1ccc(CNc2nc(NC3CCN(Cc4ccccc4)CC3)nc3c2ncn3C2CCCCC2)cc1	-9	27	-1	0
CN(C)CCCN(C(=O)c1cc(Cl)sc1Cl)c1nc2ccccc2s1	0	14	0	0
Cc1cccc(Nc2ccc([N+](=O)[O-])cc2S(N)(=O)=O)c1	36*	9	-2	0
CC1=CC2=NC(=O)/C(=C\c3cc(C)n(-c4cc(C)ccc4C)c3C)C(=N)N2O1	61*	8	0	1
CN1C(/C=C/c2ccccc2Cl)=Nc2cccc3cccc1c23	-47	53*	0	0
O=C(/C=C/Nc1ccc(I)cc1)c1cccs1	41*	23	0	0
O=C(NCc1ccncc1)c1ccc(OC2CCN(C3CCOCC3)CC2)cc1	2	-2	0	0
N#C/C(=C\c1ccc(OCC(N)=O)cc1)C(=O)Nc1ccc([N+](=O)[O-])cc1Br	5	10	-1	0
CC1=NN(c2ccccc2)C(=O)C1C(c1ccc([N+](=O)[O-])cc1)C(C#N)C#N (configuration not stated)	0	5	0	-1
O=C(Nc1cc(Cl)ccc1N1CCOCC1)c1ccc(F)cc1	8	10	1	0
C=CCn1c(SCC(=O)Nc2nccs2)nnc1-c1ccccc1O	61*	-6	0	0
CCc1ccccc1NC(=O)CN(c1ccc(C)cc1)S(C)(=O)=O	9	13	0	0
CCCCNc1nc(SC(CC)C(=O)NCc2cccnc2)nc2ccccc12 (configuration not stated)	-7	7	-1	0
CCN1CCN(C(=O)/C(C#N)=C/c2cc(C)n(C3CCCC3)c2C)CC1	-15	15	-2	1
Cc1ccc(-n2nc3c(c2NC(=O)c2c(-c4ccccc4Cl)noc2C)CSC3)c(C)c1	3	10	0	0
SMILES	TEAD-YAP block	MITF inh	GPR151 activ	FBW7 activator
CCCNc1ccc2ncc(-c3cccc(NC(C)=O)c3)n2n1	56*	6	1	1
O=[N+]([O-])c1cccc(CN2CCN(C3CCN(Cc4ccccc4)CC3)CC2)c1	4	46	1	0
O=C(Nc1ccc(N2CCOCC2)cc1)c1cc([N+](=O)[O-])ccc1Cl	35*	-1	0	0
CCCNc1ccc2ncc(-c3ccc(O)cc3)n2n1	77*	-27	-1	0
Cc1cc(C(=O)CCl)c(C)n1-c1ccccc1F	7	8	0	0
NC(=O)CSc1nc2nccnc2c(=O)n1Cc1ccccc1	1	0	0	0
CC(=O)Nc1ccccc1NC(=O)C/C(C)=N/NC(=O)c1ccncc1	-5	6	1	0

Source: PubChem (The Scripps Research Institute Molecular Screening Center)
